According to paper PMC7826789 (International Journal of Molecular Sciences, 2021):

test system: NEK1; conditions: Compound Concentration (nM):1000
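Further: KINOMEscan scanMAX binding as percent activity remaining versus control; lower means stronger binding.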

Row | SMILES | Percent Control
1 | CCn1c(-c2nonc2N)nc2c(C#CC(C)(C)O)nc(OCCNC)cc21.Cl [GSK949675] | 100%
2 | Cl.O=S1CCN(Cc2ccc(-c3ccc4ncnc(Nc5ccc(OCc6ccccc6)c(F)c5)c4c3)o2)CC1 [GW576924A] | 93%
3 | CCS(=O)(=O)c1ccc(OC)c(Nc2ncc(-c3cccc(OC)c3)o2)c1 [GW580509X] | 98%
4 | Cl.c1ccc(Cc2nc3ccc(Nc4ncnc5ccccc45)cc3[nH]2)cc1 [GR269666A] | 99%
5 | NS(=O)(=O)c1ccc(N/N=C2\C(=O)Nc3ccc(C(=O)NCCc4c[nH]cn4)cc32)cc1 [GW300660X] | 100%
6 | C/C(Nc1ccc(S(N)(=O)=O)cc1)=C1/C(=O)Nc2ccccc21 [GW335962X] | 75%
7 | COc1ccccc1-c1cc(/C=C2\C(=O)Nc3ncc(Br)cc32)cc(Br)c1O [GW442130X] | 95%
8 | NS(=O)(=O)c1ccc(N/N=C2\C(=O)Nc3ccc(-c4cnco4)cc32)cc1 [GW276655] | 71%
9 | CN(C)CCNC(=O)Nc1ccc(N(C)c2ccnc(Nc3ccc(CS(C)(=O)=O)cc3)n2)cc1.Cl [GW830900A] | 92%
10 | COc1ccc2[nH]c3c4[nH]c5ccc(OC)cc5c4c4c(c3c2c1)C(=O)NC4=O [GW296115X] | 100%
11 | COc1cc2ncnc(Nc3ccc4c(cnn4Cc4ccccc4)c3)c2cc1OC.Cl [GW282449A] | 95%
12 | NS(=O)(=O)c1ccc(N/N=C2\C(=O)Nc3ccc(Cl)cc32)cc1 [GW280670X] | 100%
13 | CN1CCN(C(=O)c2ccc(NC(=O)Nc3ccc(N(C)c4ccnc(Nc5ccc(CS(C)(=O)=O)cc5)n4)cc3)cc2)CC1.Cl [GW830263A] | 63%
